Test results reported in publication PMC7862700, “An all-to-all approach to the identification of sequence-specific readers for epigenetic DNA modifications on cytosine”.

Legend:
Test in all cases: DAPPL (digital affinity profiling via proximity ligation, sequencing); 10 mM Tris-HCl pH 7.5, 50 mM NaCl, 1 mM DTT, 4% glycerol, room temperature, 30 min; GST-TFs on glutathione beads, 16-mer random dsDNA library, 0.1% formaldehyde crosslink after washing; high values mean tight binding
Conditions in all cases: protein: recombinant; tags: N-terminal GST; dsDNA, one strand shown
[1] = biological target: T1, FEV (Homo sapiens, UniProt Q99581 1-238)
T1 sequence: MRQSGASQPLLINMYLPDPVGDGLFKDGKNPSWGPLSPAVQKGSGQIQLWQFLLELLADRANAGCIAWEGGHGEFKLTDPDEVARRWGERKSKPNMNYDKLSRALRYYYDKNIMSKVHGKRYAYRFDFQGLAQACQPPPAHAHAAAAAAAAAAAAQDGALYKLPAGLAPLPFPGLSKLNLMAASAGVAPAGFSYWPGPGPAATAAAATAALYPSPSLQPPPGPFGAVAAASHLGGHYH
Summary of the method: (§1)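 The binding signal reported is, for every hexamer, its read frequency for a factor over its read frequency for the tag-only sample. Reads came from pools of yeast-expressed, GST-fused human transcription factors on glutathione beads, barcoded with DNA and mixed with that sample, which were incubated with 200 nmole of a random double-stranded 16-mer DNA library in Tris/NaCl/DTT/glycerol buffer at room temperature for 30 min. After washing, the pools were crosslinked with 0.1% formaldehyde, proximity-ligated with BsaI/T4 ligase for 1 h at 37 °C, PCR-amplified and sequenced on an Illumina NextSeq500.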

[2] = biological target: ETV5 (Homo sapiens, UniProt P41161 1-510)
Sequence of ETV5 (P41161 whole entry): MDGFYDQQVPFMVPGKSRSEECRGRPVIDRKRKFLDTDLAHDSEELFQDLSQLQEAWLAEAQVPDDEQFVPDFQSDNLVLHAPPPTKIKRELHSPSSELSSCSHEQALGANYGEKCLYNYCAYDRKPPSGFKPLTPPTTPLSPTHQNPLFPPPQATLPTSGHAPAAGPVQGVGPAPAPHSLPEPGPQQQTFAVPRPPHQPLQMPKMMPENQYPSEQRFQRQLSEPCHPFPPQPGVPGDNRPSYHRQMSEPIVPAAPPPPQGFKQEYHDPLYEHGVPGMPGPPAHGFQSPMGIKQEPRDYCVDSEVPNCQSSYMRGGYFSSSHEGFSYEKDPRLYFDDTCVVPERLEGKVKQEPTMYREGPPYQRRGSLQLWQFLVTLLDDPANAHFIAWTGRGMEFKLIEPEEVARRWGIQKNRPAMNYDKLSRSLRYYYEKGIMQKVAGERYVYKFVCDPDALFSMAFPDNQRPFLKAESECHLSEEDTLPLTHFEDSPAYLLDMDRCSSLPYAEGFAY
Summary of the method: as §1

[3] = biological target: T2, ELF3 (Homo sapiens, UniProt P78545 1-371)
T2 sequence: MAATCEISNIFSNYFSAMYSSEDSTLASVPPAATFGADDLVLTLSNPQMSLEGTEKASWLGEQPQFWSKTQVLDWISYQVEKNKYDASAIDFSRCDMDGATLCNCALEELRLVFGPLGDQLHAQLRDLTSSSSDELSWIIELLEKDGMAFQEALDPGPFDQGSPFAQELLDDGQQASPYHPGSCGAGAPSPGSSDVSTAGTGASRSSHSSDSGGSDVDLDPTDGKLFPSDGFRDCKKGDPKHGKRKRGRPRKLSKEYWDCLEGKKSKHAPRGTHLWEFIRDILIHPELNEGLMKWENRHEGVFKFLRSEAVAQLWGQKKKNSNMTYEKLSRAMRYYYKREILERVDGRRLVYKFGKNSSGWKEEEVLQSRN
Summary of the method: as §1

[4] = biological target: T3, SPDEF (Homo sapiens, UniProt O95238 1-335)
T3 sequence: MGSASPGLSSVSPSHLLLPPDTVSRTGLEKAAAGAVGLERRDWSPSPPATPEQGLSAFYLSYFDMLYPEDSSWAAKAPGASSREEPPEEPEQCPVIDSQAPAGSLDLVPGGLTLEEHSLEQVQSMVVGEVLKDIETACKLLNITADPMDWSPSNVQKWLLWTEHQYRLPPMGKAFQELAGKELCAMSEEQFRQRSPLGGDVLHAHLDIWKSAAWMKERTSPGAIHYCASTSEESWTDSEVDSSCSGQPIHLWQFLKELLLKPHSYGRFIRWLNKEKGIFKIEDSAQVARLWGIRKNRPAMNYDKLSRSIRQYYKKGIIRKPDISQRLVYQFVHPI
Summary of the method: as §1

[5] = biological target: T4, ETV7 (Homo sapiens, UniProt Q9Y603 1-341)
T4 sequence: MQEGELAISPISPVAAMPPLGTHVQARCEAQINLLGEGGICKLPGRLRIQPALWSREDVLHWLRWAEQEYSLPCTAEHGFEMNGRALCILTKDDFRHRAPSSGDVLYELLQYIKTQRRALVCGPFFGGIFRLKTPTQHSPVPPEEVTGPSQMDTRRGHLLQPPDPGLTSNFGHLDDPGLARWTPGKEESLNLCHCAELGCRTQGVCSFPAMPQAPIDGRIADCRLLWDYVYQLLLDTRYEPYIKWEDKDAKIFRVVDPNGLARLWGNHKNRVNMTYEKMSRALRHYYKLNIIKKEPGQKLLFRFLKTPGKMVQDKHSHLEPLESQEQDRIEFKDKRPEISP
Summary of the method: as §1

Sequence: TGACGG
- binding signal [1]: 1.06 fold enrichment (6-mer frequency, TF over GST control)
- binding signal [2]: 1.04 fold enrichment (6-mer frequency, TF over GST control)
- binding signal [3]: 1.06 fold enrichment (6-mer frequency, TF over GST control)
- binding signal [4]: 1.06 fold enrichment (6-mer frequency, TF over GST control)
- binding signal [5]: 1.02 fold enrichment (6-mer frequency, TF over GST control)
